Test results published in PubChem BioAssay (NCATS).
Results filed as inconclusive are left out. Entries that show only a call come without a potency. Active and inactive are the calls of the source. Unless noted, the call rests on the fitted dose curve; in most records, active means well fitted curve in the direction sought with a large enough effect; inconclusive means small, poorly fitted or top-dose-only effect, or another doubt; inactive means no such curve, though single readings can be large; an effect the other way counts as inactive or inconclusive.

Legend:
[1] = Nrf2 qHTS screen for inhibitors: Validation (AID 493153; active means well fitted inhibition curve with a large enough effect in the main read-out, with a control signal flat, not every such curve was filed as active); conditions: Potency: luciferase luminescence; viability change: measured here: cytotoxicity max response
Outline: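 Concentration-response test in A549 ARE_Fluc reporter cells (5% FBS OPTI-MEM), compound exposure 18-24 h at 37°C, 5% CO2. Cell viability measured first by CellTiter-Fluor fluorescence; ARE-driven luciferase luminescence then measured as Nrf2 activity.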

[2] = qHTS for Inhibitors of Cell Surface uPA Generation: Validation Assay (AID 493164);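 further: RAW 264.7 macrophage cells exposed to compound for 18 h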
Outline: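 Compounds are titrated over seven points (2.45 nM–38.3 uM final) onto pre-plated RAW 264.7 cells and incubated for 18 h. Retained intracellular ATP, measured with ATP-Lite, indicates blocked lethal factor entry.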

[3] = molecular target: Peptidyl-prolyl cis-trans isomerase NIMA-interacting 1 (Homo sapiens) (UniProt Q13526); test: qHTS Validation Assay to Find Inhibitors of Pin1 (AID 504536; active means well fitted inhibition curve with a large enough effect in the polarisation, with a control signal flat, not every such curve was filed as active; the % refers to the polarisation)
Outline: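 Fluorescence polarization competition: compounds (titration) displace HiFluor-488-labeled Pin1-1b peptide from Pin1 (0.3 uM final) in pH 7.5 HEPES buffer with DTT, 10 min at room temperature; %Activity normalized to no-enzyme wells, curves fitted.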

[4] = molecular target: Phosphoglycerate kinase, glycosomal (Trypanosoma brucei brucei) (UniProt P07378); test: qHTS Validation Assay to Find Inhibitors of Phosphoglycerate Kinase (AID 504547); further: potency means the concentration at half of the fitted maximal effect
Outline: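 In TEA buffer (100mM, pH 7.6) containing 5mM MgCl2 and 0.01% Tween-20, the GAPDH-coupled PGK reaction proceeded for 60 minutes at room temperature before a single luminescence reading using Kinase-Glo Plus.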

[5] = molecular target: phosphoglycerate mutase (Leishmania major) (UniProt Q4Q090); test: qHTS Validation Assay to Find Inhibitors of Phosphoglycerate Mutase (AID 504548); conditions: Potency: inhibition qHTS; further: series mostly up to about 58 µM
Outline: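 Lm PGAM 1.25nM final; 100 mM TEA pH 7.6, 5 mM MgCl2, 0.01% Tween-20; 45 min RT; Kinase-GloPlus, 10 min; end-point luminescence. Enzyme-free wells as negative controls.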

[6] = molecular target: Ubiquitin carboxyl-terminal hydrolase 1 (Homo sapiens) (UniProt O94782); test: Inhibitors of USP1/UAF1: Pilot qHTS (AID 504865); further: nearly all actives have a fitted effect of over 35% in size; further: potency means the concentration at half of the fitted maximal effect
Outline: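 USP1/UAF1 complex (1nM) preincubated with compound 15 min at room temperature, then Ub-Rho substrate (150nM final) added. Fluorescence read kinetically at 480/540 nm, 6 reads every 60 seconds. Buffer: 50mM HEPES pH 7.8, 0.5mM EDTA, 0.1 mg/ml BSA, 1mM TCEP, 0.01% Tween-20.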

[7] = qHTS for Inhibitors of ATXN expression: Validation of Cytotoxic Assay (AID 588349); further: potency means the concentration at half of the fitted maximal effect
Outline: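 Cytotoxicity counter-screen: HEK293 cells exposed to compound titrations, 72 hr, 37 degrees C. Read-out is intracellular ATP (CellTiter Glo luminescence) as a viability measure.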

[8] = qHTS for Inhibitors of ATXN expression: Validation (AID 588378); further: nearly all actives have a fitted effect of over 75% in size; further: potency means the concentration at half of the fitted maximal effect
Outline: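 Luminescence from an ATXN2-FFLuc reporter in HEK293 cells served as read-out after 24 h compound treatment at 37 degrees C; CellTiter-Fluor fluorescence was recorded first to assess viability.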

[9] = Validation screen for small molecules that induce DNA re-replication in SW480 colon adenocarcinoma cells (AID 504364)
Outline: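 Read-out: total Hoechst intensity of nuclei by fluorescence scanning imager; hits raise the fraction of nuclei with elevated DNA content. Cells received compound for 48 hr at 37 C before a 40 min stain.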

[10] = molecular target: Galactokinase (Homo sapiens) (UniProt P51570); test: qHTS Validation Assay for Inhibitors of Human Galactokinase (GALK) (AID 493189)
Outline: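 GALK (5 nM) with 35 uM ATP and 100 uM galactose in HEPES pH8.0, MgCl2, NaCl, DTT, BSA; 1 h at room temperature. Residual ATP read by Kinase-Glo Plus luminescence after 10 min.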

Chain of phosphoglycerate mutase (Leishmania major) (Q4Q090 1-553): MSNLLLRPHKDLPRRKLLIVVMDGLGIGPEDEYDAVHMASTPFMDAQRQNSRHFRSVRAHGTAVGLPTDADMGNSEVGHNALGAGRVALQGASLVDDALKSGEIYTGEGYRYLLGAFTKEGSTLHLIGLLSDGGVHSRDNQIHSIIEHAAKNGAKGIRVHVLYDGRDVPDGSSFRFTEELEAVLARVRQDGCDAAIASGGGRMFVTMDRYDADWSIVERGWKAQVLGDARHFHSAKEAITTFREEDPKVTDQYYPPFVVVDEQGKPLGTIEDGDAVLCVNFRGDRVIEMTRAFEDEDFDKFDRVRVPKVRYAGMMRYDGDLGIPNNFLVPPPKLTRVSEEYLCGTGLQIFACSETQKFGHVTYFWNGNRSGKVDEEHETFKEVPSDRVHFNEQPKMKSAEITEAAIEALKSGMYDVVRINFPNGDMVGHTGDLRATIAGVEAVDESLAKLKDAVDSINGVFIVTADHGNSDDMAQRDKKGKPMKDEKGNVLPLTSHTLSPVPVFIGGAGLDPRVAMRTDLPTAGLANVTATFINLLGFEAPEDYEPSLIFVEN
Chain of Ubiquitin carboxyl-terminal hydrolase 1 (Homo sapiens) (O94782 whole entry, looked up): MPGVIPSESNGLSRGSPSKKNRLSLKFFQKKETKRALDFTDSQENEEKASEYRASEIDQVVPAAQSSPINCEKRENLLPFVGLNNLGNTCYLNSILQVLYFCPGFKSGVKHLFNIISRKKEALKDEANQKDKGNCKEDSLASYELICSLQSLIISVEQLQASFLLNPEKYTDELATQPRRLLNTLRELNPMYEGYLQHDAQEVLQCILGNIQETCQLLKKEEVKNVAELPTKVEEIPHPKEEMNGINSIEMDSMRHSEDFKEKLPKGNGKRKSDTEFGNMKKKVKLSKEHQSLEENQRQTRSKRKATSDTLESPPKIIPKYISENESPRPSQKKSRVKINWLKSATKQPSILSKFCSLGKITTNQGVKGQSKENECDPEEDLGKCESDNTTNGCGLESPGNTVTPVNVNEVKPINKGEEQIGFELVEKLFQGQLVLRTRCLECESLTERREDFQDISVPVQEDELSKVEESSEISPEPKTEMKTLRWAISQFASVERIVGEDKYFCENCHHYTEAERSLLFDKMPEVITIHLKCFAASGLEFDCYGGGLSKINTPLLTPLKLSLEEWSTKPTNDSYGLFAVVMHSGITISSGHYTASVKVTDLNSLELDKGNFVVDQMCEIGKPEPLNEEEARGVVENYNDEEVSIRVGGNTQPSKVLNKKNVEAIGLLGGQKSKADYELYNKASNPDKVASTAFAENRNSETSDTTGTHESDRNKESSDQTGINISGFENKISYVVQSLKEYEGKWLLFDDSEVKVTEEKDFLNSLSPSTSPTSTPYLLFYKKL
Chain of Galactokinase (Homo sapiens) (P51570 whole entry, looked up): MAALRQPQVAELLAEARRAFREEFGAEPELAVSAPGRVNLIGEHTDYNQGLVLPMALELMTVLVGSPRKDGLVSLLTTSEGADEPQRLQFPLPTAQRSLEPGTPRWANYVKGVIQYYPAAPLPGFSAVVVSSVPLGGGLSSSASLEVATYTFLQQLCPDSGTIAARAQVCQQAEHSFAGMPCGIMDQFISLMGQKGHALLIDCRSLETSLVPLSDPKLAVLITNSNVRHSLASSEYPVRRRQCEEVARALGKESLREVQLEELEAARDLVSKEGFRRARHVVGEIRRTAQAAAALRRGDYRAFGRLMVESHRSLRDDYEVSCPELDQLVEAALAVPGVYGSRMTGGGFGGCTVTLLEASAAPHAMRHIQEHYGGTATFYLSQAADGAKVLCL
Chain of Peptidyl-prolyl cis-trans isomerase NIMA-interacting 1 (Homo sapiens) (Q13526 whole entry, looked up): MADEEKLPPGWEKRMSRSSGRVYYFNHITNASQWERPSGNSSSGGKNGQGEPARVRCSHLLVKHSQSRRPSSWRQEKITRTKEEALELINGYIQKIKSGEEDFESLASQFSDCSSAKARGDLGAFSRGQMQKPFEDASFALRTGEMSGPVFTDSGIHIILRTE
Chain of Phosphoglycerate kinase, glycosomal (Trypanosoma brucei brucei) (P07378 whole entry, looked up): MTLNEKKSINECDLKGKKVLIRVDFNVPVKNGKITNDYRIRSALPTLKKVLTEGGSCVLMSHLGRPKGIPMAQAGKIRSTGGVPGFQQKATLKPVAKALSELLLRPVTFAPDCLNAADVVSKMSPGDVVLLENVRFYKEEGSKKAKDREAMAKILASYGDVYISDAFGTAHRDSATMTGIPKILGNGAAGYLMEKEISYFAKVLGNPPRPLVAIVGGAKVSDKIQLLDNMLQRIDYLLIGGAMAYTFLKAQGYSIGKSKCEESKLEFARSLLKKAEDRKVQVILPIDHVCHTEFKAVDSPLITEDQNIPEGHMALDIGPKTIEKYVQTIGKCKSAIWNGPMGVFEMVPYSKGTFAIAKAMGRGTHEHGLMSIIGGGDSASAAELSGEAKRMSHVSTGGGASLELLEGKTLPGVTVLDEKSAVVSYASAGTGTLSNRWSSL

| Structure (SMILES) | Potency [1] | viability change [1] | outcome [2] | Potency [3] | Potency [4] | Potency [5] | Potency [6] | Potency [7] | Potency [8] | Potency [9] | Potency [10] |
| --- | --- | --- | --- | --- | --- | --- | --- | --- | --- | --- | --- |
| c1ccc2c(c1)CCC[C@H]2Nc1nc2ccccc2[nH]1 | inactive | -8.96% | inactive | inactive | inactive | inactive | inactive | inactive | inactive | – | – |
| COc1cc(/C=C(\C#N)C(=O)c2ccc(O)c(O)c2)cc(I)c1O | inactive | -22% | inactive | – | 2.13 µM (active) | inactive | 50.1 µM (active) | – | inactive | inactive | – |
| O=C(O)C1CN(CCCP(=O)(O)O)CCN1 (centres undefined) | inactive | 8.53% | inactive | – | inactive | inactive | inactive | inactive | inactive | – | inactive |
| CN1CCc2cc(Cl)c(O)cc2[C@@H](c2ccccc2)C1 | inactive | 5.24% | inactive | – | inactive | – | inactive | – | inactive | – | – |
| OC[C@H]1O[C@H](n2cnc3c(N[C@H]4CCC[C@@H]4O)ncnc32)[C@H](O)[C@@H]1O | inactive | 2.15% | inactive | inactive | inactive | inactive | inactive | inactive | inactive | – | – |
| COc1ccc(CCn2nnnc2C2(c3ccc(C)cc3)CC2)cc1 | inactive | 2.86% | inactive | inactive | inactive | inactive | – | – | inactive | – | – |
| CCCc1c(-c2ccc(O)cc2)nn(-c2ccc(O)cc2)c1-c1ccc(O)cc1 | inactive | -5.33% | inactive | – | inactive | – | inactive | – | – | – | inactive |
| O=C(N[C@@H](Cc1ccccc1)C(=O)CCl)OCc1ccccc1 | – | – | inactive | – | inactive | inactive | 28.2 µM (active) | 3.55 µM (active) | 3.98 µM (active) | inactive | inactive |
| COc1ccc2c(c1)c(CC(=O)O)c(C)n2Cc1ccc(Cl)cc1 | – | – | inactive | inactive | inactive | inactive | inactive | inactive | inactive | inactive | inactive |
| C/C(=C\c1ccc(C(=O)O)cc1)c1ccc2c(c1)C(C)(C)CCC2(C)C | – | – | inactive | – | inactive | inactive | 31.6 µM (active) | inactive | inactive | inactive | inactive |
| O=C(O)c1ccccc1Nc1cccc(OCc2ccc3ccccc3n2)c1 | – | – | inactive | inactive | inactive | inactive | – | inactive | inactive | inactive | inactive |
| COc1ccccc1N1CCN(CCCCNC(=O)c2ccc3ccccc3c2)CC1 | – | – | inactive | – | inactive | inactive | inactive | inactive | inactive | inactive | inactive |
| Nc1ccc2c3c(cccc13)C(=O)NC2=O | – | – | inactive | – | inactive | inactive | 25.1 µM (active) | inactive | inactive | inactive | inactive |
| CCCCCCCCCCCCCCCCCCOC[C@H](COP(=O)([O-])OCC[N+](C)(C)C)OC | – | – | inactive | inactive | inactive | inactive | inactive | – | inactive | inactive | inactive |
| Oc1cc(O)c2c(c1)O[C@H](c1ccc(O)c(O)c1)[C@@H](O)C2 | – | – | inactive | inactive | inactive | inactive | inactive | inactive | inactive | inactive | inactive |
| NCCC1CCCC(CCN)N1 (centres undefined) | – | – | inactive | inactive | inactive | inactive | inactive | inactive | inactive | inactive | inactive |
| Nc1nc2ccc(Cl)cc2c2nc(-c3ccco3)nn12 | – | – | inactive | inactive | inactive | – | inactive | inactive | inactive | inactive | inactive |
| CC1CNCCN1S(=O)(=O)c1cccc2cnccc12 (centres undefined) | – | – | inactive | inactive | inactive | inactive | inactive | – | 22.4 µM (active) | inactive | inactive |
| CCn1c(=O)[nH]c2cc(Cl)c(Cl)cc21 | – | – | inactive | inactive | inactive | inactive | inactive | inactive | inactive | inactive | inactive |
